KB-3-1 tox = KB-3-1 parental cell cytotoxicity; actives 1.4% (n = 400,000); AID 1347075; KB-3-1 viability, CellTiter-Glo ATP luminescence, 72 h; Potency, µM (titrated, usually from 46.1 µM), hits mostly cytotoxic; note: potency is the fitted concentration of half-maximal effect; nearly all actives have a fitted effect of over 60% in size
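Cells are dispensed, compounds pinned in, plates held at 37 °C for 72 h, then CellTiter-Glo is added and luminescence read after 10 minutes. Cell line: parental KB-3-1 in phenol-red-free DMEM, 10% FBS.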
KB-V1 MDR tox = kills drug-selected multidrug resistant KB-V1 cells; KB-V1 MDR cells viability, CellTiter-Glo, 72 h; Potency, µM (highest dose often 46.1 µM), most hits filed as cytotoxic; actives 3.4% (n = 400,000); AID 1347076; note: potency is the fitted concentration of half-maximal effect; nearly all actives have a fitted effect of over 60% in size
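Cells of the MDR subline KB-V1 are plated, dosed with compound at multiple concentrations, and incubated 72 h at 37 degrees C; CellTiter-Glo is then added and luminescence read after 10 min.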
IL1B secr inh = inflammasome signaling inhibition, IL-1 beta readout; THP-1 LPS/ATP IL-1B secretion, AlphaLISA, 16 h; hits give low values; activity change, % at 57.5 µM; actives 4.7% (n = 360,000); AID 743279; in the data active = activity change below about -50%; inconclusive = mostly about -30% to -49%
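THP-1 cells pretreated 1 hr with compounds (up to 57.5 uM final), then stimulated with LPS (250 ng/mL final) plus ATP (1.25 mM final); secreted IL-1B measured by AlphaLISA after 16 hr, decreased signal indicating inhibition.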
HT1080 IDH1KD tx = toxicity to HT-1080 IDH1 knockdown cells (counter line); HT-1080 IDH1 knockdown viability, ATP luminescence, 48 h; Potency, µM (highest dose often 46.1 µM), for inactives: top-dose activity, negative = toxicity, actives largely listed as cytotoxic; actives 2% (n = 360,000); AID 686971;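 note: potency is the fitted concentration of half-maximal effect; 0% = DMSO wells and -100% = cell-free medium wells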
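CellTiter-Glo luminescence after 48 h compound exposure at 37 degrees C of IDH1-knockdown HT-1080 cells in 5% FBS RPMI. %Activity scaled between DMSO wells and cell-free media wells, with curves fitted and assigned curve classes.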
HT1080NT lethal = kills 2HG-producing HT-1080-NT fibrosarcoma cells; HT-1080-NT fibrosarcoma viability, CellTiter-Glo ATP luminescence, 48 h; Potency, µM (series often up to 46.1 µM), for inactives: at the top dose activity, negative = less viability, most hits filed as cytotoxic; actives 1.6% (n = 360,000);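 note: NT is the 2HG producing partner of a matched IDH1 knockdown line; potency is the fitted concentration of half-maximal effect; 0% = DMSO-treated cells and -100% = media-only wells without cells; nearly all actives have a fitted effect of over 55% in size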
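750 cells/well, RPMI + 5% FBS; 2 h settle, compound pin-transfer, 48 h at 37 degrees C. CellTiter-Glo 10 min RT, luminescence. Normalized to DMSO and media-only wells.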
* marks the source's active call; other numbers are inactive results; i = inactive; ? = inconclusive; . = no result shown. A selection: hits, their analogues and other compounds. The true share with any hit is near 8.8%. Unless noted, calls come from the whole dose curve; as a rule, active = well fitted curve in the direction sought with a large enough effect; inconclusive = small, poorly fitted or top-dose-only effect, or another doubt; inactive = no such curve, though single readings can be large; an effect the other way counts as inactive or inconclusive. Unless noted, % is set by controls: 0 for no effect and ±100 for the full control effect.

SMILES	KB-3-1 tox	KB-V1 MDR tox	IL1B secr inh	HT1080 IDH1KD tx	HT1080NT lethal
C=CCNC(=S)NNC(=O)c1cccn(Cc2ccc(Cl)c(Cl)c2)c1=O	?	16µM*	0	?	?
COc1cccc(CN(C(=O)/C=C/c2ccc(Cl)cc2)C2CCS(=O)(=O)C2)c1 (configuration not stated)	i	?	-58*	-17%	-1%
OCC1OC(n2ccc3c(NO)ncnc32)C(O)C1O (configuration not stated)	0.46µM*	0.52µM*	-102*	0.41µM*	1.6µM*
Cc1c(NC(=O)Nc2ccc(Br)cc2F)sc2nc3n(c(=O)c12)CCC(C)CC3 (configuration not stated)	i	i	.	.	.
COc1ccc(O[C@@H]2O[C@H](COC(C)=O)[C@@H](OC(C)=O)[C@H](OC(C)=O)[C@H]2NC(C)=O)cc1	i	i	13	2%	5%
O=C(COc1ccc(-c2ccccc2)cc1)N1CCN(S(=O)(=O)Cc2ccccc2)CC1	3.7µM*	4.6µM*	22	?	-23%
O=C(CSc1nnc(-c2n[nH]c3ccccc23)n1-c1ccccc1)Nc1cccc(Cl)c1	i	7.3µM*	0	-18%	-3%
COc1cc(/C=N/Nc2snc(SC)c2C#N)ccc1O	i	?	17	3.2µM*	?
COc1ccc2c(c1)[C@H]1[C@H](CO2)[C@H](c2ccccc2)[C@]2(C)C(=O)Nc3ccc(Cl)cc3C(=O)N12	i	i	-54*	-11%	-8%
CSc1ccc(S(=O)(=O)N2CCC(C(=O)Nc3ccc(C(N)=O)cc3)CC2)cc1	i	i	-11	-18%	-18%
Nc1[nH]c(C(=O)c2ccccc2)c(-c2ccc(Br)cc2)c1C(=O)NCCc1c[nH]c2ccccc12	i	?	?	-19%	-10%
Cc1cc2c(cc1C)C(c1cc(Br)ccc1F)CC(=O)N2 (configuration not stated)	8.2µM*	13µM*	2	?	?
COc1ccc(Cn2c(C3CC3)nc3ccc(NC(=O)C4CC4)cc3c2=O)cc1	?	23µM*	-65*	-20%	-19%
Cc1cc(Br)ccc1NC(=O)CN(C)C(=O)CSCc1ccccc1	i	?	-52*	-20%	2%
Cc1ccc(S(=O)(=O)N2CCCCC2)cc1NC(=O)c1ccc(=O)[nH]c1	i	i	2	2%	0%
Nc1ccn([C@@H]2O[C@H](C(=O)N[C@H](CO)Cc3ccccc3)[C@@H](O)[C@H]2O)c(=O)n1	i	i	-15	6%	25%
Cn1c(=O)c2ccccc2n(CC(=O)N2CCCc3ccccc32)c1=O	i	i	0	12%	8%
O=C(Cc1cccc2ccccc12)NNC(=O)Nc1cccc(Cl)c1	i	i	-30	?	16µM*
COC(=O)/C(C#N)=C/c1ccc(-c2ccc(S(N)(=O)=O)cc2)o1	i	i	-74*	-1%	1%
Cc1cc2nc(-c3nnnn3Cc3ccccc3)c(=O)[nH]c2cc1C	i	i	-15	?	-14%
COc1ccc(-c2n[nH]c(C)c2-c2ccc(Cl)cc2)c(O)c1	?	i	-18	21µM*	21µM*
C=C(C)COc1ccc(-c2nc(N)ncc2-c2ccc(Cl)cc2)c(O)c1	?	23µM*	?	-20%	?
CC(=O)Nc1ccc(NC(=O)c2cc3c(=O)n(Cc4cccnc4)ccc3nc2C)cc1	i	i	.	.	.
O=C(CN1C(=O)NC(c2ccccc2)(c2ccccc2)C1=O)N1CCOCC1	i	i	-4	2%	7%
CCCN(CCC)CCCNC(=O)Cn1cnc2sc(C)c(S(=O)(=O)N3CCOCC3)c2c1=O	i	i	-7	13%	2%
SMILES	KB-3-1 tox	KB-V1 MDR tox	IL1B secr inh	HT1080 IDH1KD tx	HT1080NT lethal
Cn1c(/C=C/c2ccc([N+](=O)[O-])o2)nc2ccccc2c1=O	1.8µM*	?	-98*	?	?
CCc1noc(C)c1C(=O)N(Cc1ccccc1)c1c(N)n(CCOC)c(=O)[nH]c1=O	i	?	-6	9%	0%
NC(=O)c1cccc(-c2ccnc3c2CC(C(=O)NCc2ccc(F)c(F)c2)O3)c1 (configuration not stated)	?	i	20	.	.
CC1CN(C(=O)C2CC2)C(C)CN1C(=O)C1CC1 (configuration not stated)	i	i	4	4%	5%
CCOC(=O)C(C(=O)Nc1ccc(C)cc1)C1CCCCC1 (configuration not stated)	23µM*	9.2µM*	30	?	?
CN(C)c1c2ccccc2nc2c(F)c(F)c(F)c(F)c12	i	i	-96*	-3%	-2%
COc1cc(NC(=O)c2ccc(Cl)cc2)c(OC)cc1NC(=O)CN1CCOCC1	i	i	?	12%	21%
Brc1ccc2c(c1)C(C1=NCCN1)c1ccccc1CS2 (configuration not stated)	?	?	?	1µM*	0.82µM*
CN(CC(=O)Nc1ccc(F)cc1)CC(=O)NC1CCCCC1	i	i	9	0%	-2%
Cc1ccc(S(=O)(=O)N2C[C@H]3C(=O)C[C@@H](c4ccccc4)N(S(C)(=O)=O)[C@H]3C[C@H]2c2ccccc2)cc1	i	?	-92*	?	-28%
CCOC(=O)c1ccc(N2CCN(c3cc(C)ccc3C)CC2)c(N)c1	i	i	-13	-1%	1%
CC(=O)n1c2ccccc2c2ccccc21	i	i	4	3%	8%
Cc1cc(C)nc(-n2nc(C)cc2NC(=O)c2cccc(S(=O)(=O)N(C)C)c2)n1	i	i	13	3%	-7%
O=C(C[n+]1ccc2ccccc2c1)Nc1cc(C(F)(F)F)ccc1Cl	i	i	-58*	-19%	-5%
CC(C)CC(C(=O)O)N(Cc1ccccc1)Cc1ccccc1 (configuration not stated)	i	i	22	12%	-3%
CCOc1ccc(/C=C/C(=O)c2ccccc2)cc1OC	i	i	-103*	0%	-7%
CC(C)(C)c1ccc(C(=O)Nc2sc3c(c2C(=O)O)CCC3)cc1	3.3µM*	?	17	?	-29%
COc1ccc2c(c1OC)C(=O)OC2Nc1nc(-c2cccc([N+](=O)[O-])c2)cs1 (configuration not stated)	i	i	-9	1%	1%
COCCNC(=O)C1=CC(c2ccc3c(c2)OCO3)=NS(=O)(=O)N1C	i	i	.	.	.
O=C(NCCCN1CCCC1)c1cc2c(Cl)nc3ccccc3c2s1	?	?	.	21µM*	?
CCOC(=O)c1c(CSc2cccs2)n(C)c2cc(Br)c(O)c(CN(C)C)c12	?	i	-54*	?	-18%
CCOC(=O)c1ccc(NC(=O)NC2=NCCS2)cc1	i	?	40	2.3µM*	2.6µM*
Cc1ccccc1OCC(=O)Nc1sc2c(c1C#N)CC(C)(C)NC2(C)C	i	i	-10	?	23µM*
CCOc1ccc(C(=O)Nc2ccc(Cc3ccncc3)cc2)cc1Br	?	i	-89*	?	-17%
CC(=O)c1cccc(NC(=O)/C=C/c2ccc([N+](=O)[O-])s2)c1	?	21µM*	-104*	?	?

Source: PubChem (National Center for Advancing Translational Sciences (NCATS))
